Data published in PubChem BioAssay AID489008 (National Center for Advancing Translational Sciences (NCATS), 2010).
Records with an inconclusive call do not appear. Calls of active or inactive are those of the source. Calls follow the shape of the dose curve; as a rule, active = well fitted inhibition curve with a large enough effect; inconclusive = small, poorly fitted or top-dose-only effect; inactive = flat fitted curve, though single readings scatter.

Biological target: Ferritin light chain (Equus caballus) (UniProt P02791)
Sequence (P02791 2-175 limits assumed): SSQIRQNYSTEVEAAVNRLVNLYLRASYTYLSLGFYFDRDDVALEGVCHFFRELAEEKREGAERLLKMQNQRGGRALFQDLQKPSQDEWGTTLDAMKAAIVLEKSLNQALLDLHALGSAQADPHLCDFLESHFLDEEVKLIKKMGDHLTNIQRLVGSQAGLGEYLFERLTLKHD
Assay: Confirmation Assay for Identification of Novel General Anesthetics; also: nearly all actives have a fitted effect of over 40% in size
Conditions: apoferritin 1-aminoanthracene fluorescence displacement
Procedure, shortened: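 Horse apoferritin (10 uM) pre-loaded with 1-AMA (50% saturated, PBS) exposed to compounds 10 min at room temperature; loss of 1-AMA fluorescence (380/535 nm) scaled between free and bound ligand, curves fitted with Hill equation.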
Potency is read from the fitted curve at half-maximal effect.

Potency, active:
O=C(Cc1cccc2ccccc12)N1CCCc2ccccc21 17.8 µM
COc1ccccc1C1SCCN1S(C)(=O)=O (stereo not drawn) 20 µM
O=C(Nc1ccc(F)c(Cl)c1)N1CCCCCC1 7.94 µM
CC(=O)Nc1ncc(Cc2cc(Cl)ccc2Cl)s1 15.8 µM
COc1ccccc1CC(=O)Nc1cc(Cl)ccc1O 17.8 µM
Cc1cc(C)n(Cc2ccccc2Cl)n1 12.6 µM
Cc1cc(C(=O)OCC(=O)N2C(C)CCCC2C)c(C)o1 (stereo not drawn) 14.1 µM
Nc1cc(Cl)ccc1Oc1ccc2ccccc2c1 15.8 µM
CCN(C(=O)c1ccco1)C1C2CC3CC(C2)CC1C3 (stereo not drawn) 14.1 µM
CCCn1nnc(NC(=O)COc2ccc(C3CCCCC3)cc2)n1 12.6 µM
CC1Cc2ccccc2N1C(=O)CSc1ccccc1 (stereo not drawn) 14.1 µM
COc1ccc(Cc2nnc(NC(=O)c3ccccc3F)s2)cc1 25.1 µM
CC1=CCC2C(=O)N(c3ccc(C)cc3)C(=O)C2C1 (stereo not drawn) 10 µM
CC(Nc1ccccc1)c1cccnc1 (stereo not drawn) 15.8 µM
O=C(COc1ccc(F)c(Cl)c1)N1CCCCCCC1 35.5 µM
CC1CCCC(NC(=O)COC(=O)CCc2ccccc2)C1C (stereo not drawn) 25.1 µM
O=C(COC(=O)C(O)c1ccccc1)NC12CC3CC(CC(C3)C1)C2 (stereo not drawn) 12.6 µM
Clc1ccc(NCc2ccsc2)cc1 25.1 µM
O=C(Nc1ccc(Cl)c(Cl)c1)OCc1cncs1 28.2 µM
O=C(CCSc1ccccc1)NC(=O)COC(=O)C1CCCCC1 35.5 µM
O=S(=O)(NCCCc1ccccc1)c1ccc(F)c(F)c1 17.8 µM
Cc1csc(OCC(=O)Nc2ccc(C)c(C)c2)n1 17.8 µM
CC(NC(=O)COC(=O)C1=COCCO1)C12CC3CC(CC(C3)C1)C2 (stereo not drawn) 14.1 µM
O=C(NC1C2CC3CC(C2)CC1C3)c1ccc2c(c1)OCO2 (stereo not drawn) 28.2 µM
O=C(Cn1nc(-c2ccccc2)ccc1=O)NCc1ccc(F)cc1 6.31 µM
N#CC(Nc1ccccc1)c1ccccc1OCc1ccccc1 (stereo not drawn) 35.5 µM
O=C(NC1CCCCC1)C(=S)NCc1ccccc1 15.8 µM
O=C(Nc1cccc(Cl)c1)C1COc2ccccc2O1 (stereo not drawn) 14.1 µM
CCOC(=O)c1c(C(C)(C)C)oc2ccc(O)cc12 39.8 µM
c1cnc(NC2CCCCCC2)nc1 15.8 µM
CC(=O)c1cccc(NC(=O)CCC2CCCC2)c1 28.2 µM
COc1cccc(NC(=O)N2CCCCCC2)c1 14.1 µM
Nc1ccc(C23CC4CC(CC(C4)C2)C3)cc1 7.08 µM
CC1Cc2ccccc2N1C(=O)COC(=O)c1cccnc1Cl (stereo not drawn) 15.8 µM
Nc1cc(C(F)(F)F)ccc1Nc1ccccc1 25.1 µM
O=C(CN1N=C(c2ccc(Cl)cc2)CCC1=O)NCc1ccc(F)cc1 5.82 µM
Cc1ccc(CC(=O)OCC(=O)NC2CCCC(C)C2C)cc1C (stereo not drawn) 28.2 µM
c1cc2cn[nH]c2cc1NC1CCCCCC1 15.8 µM
